In test [1] the target is Luciferin 4-monooxygenase (Photinus pyralis) (UniProt P08659). As to the kind of experiment: Biochemical firefly luciferase enzyme assay for NPC (AID 624030).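 Note: purified P. pyralis luciferase at 10 nM with luciferin and ATP substrate; nearly all actives have a fitted effect of over 70% in size.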 The conditions noted are these: purified P. pyralis luciferase, luminescence, 5 min; series mostly up to 58.6 µM. Summed up:
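Counter-screen for direct inhibition of the luciferase enzyme by approved-drug library compounds, run at 10 nM enzyme in 50 mM Tris acetate (final). Luminescence was read within 5 min of enzyme-buffer addition and normalized to PTC124 versus DMSO (0%).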

Test [2] can be described thus: S16 Schwann cell PMP22 intronic element firefly luciferase assay (AID 624032). Note: potency is the fitted concentration of half-maximal effect; nearly all actives have a fitted effect of over 30% in size. The conditions noted are these: S16 rat Schwann cells, PMP22 element FLuc, 24 h; series mostly up to 57.5 µM. In outline: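 Rat S16 Schwann cells stably carrying a PMP22 intronic element-driven Fluc reporter were seeded overnight, then exposed to compounds for 24 h at 37 °C. Luminescence was normalized to PTC124 (positive control) and DMSO (0% activity).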

A short description of test [3]: S16 Schwann cell PMP22 intronic element beta-lactamase assay (AID 624044; calls by dose curve; note: nearly all actives have a fitted effect of over 15% in size). The conditions noted are these: S16 rat Schwann cells, PMP22 element beta-lactamase FRET, 24 h; ratio activity, negative = inhibition: at 38.3 µM (top of the series) unless noted. In outline:
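Beta-lactamase reporter under a PMP22 intronic regulatory element in stable S16 rat Schwann cells; 24 h compound exposure. 460 nm blue signal normalized between DMSO (0%) and potassium clavulanate, with 535 nm FRET tracking viability; curves classed by r2 and response.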

The test system of test [4] is CP260. As to the kind of experiment: qHTS profiling for inhibitors of Plasmodium falciparum proliferation (AID 504749). Note: nearly all actives have a fitted effect of over 60% in size. The conditions noted are these: P. falciparum in erythrocytes, SYBR Green DNA, 72 h; series mostly up to 28.7 µM. Summed up:
(§1)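 Fluorescence of SYBR Green-bound parasite DNA, read at 485/535 nm, served as the growth measure. Infected erythrocytes were cultured with compound 72 h; artemisinin (0.29 uM) and DMSO wells defined the normalization range.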

Test [5] relates to Dd2. The description is as above. The conditions noted are these: P. falciparum in erythrocytes, SYBR Green DNA, 72 h; series mostly up to 28.7 µM. In outline:
as §1

For test [6], the system named is ICS. Described as above. The conditions noted are these: P. falciparum in erythrocytes, SYBR Green DNA, 72 h; series mostly up to 28.7 µM. Summed up: as §1
A short description of test [7]: Confirmation and Secondary Assay for Modulators of Hemoglobin Beta Chain Splicing at IVS2 654 locus (AID 910).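 Note: per-well total GFP intensity by laser scanning cytometry after 2-day treatment.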 The conditions noted are these: HeLa EGFP-654 splicing reporter, GFP fluorescence, 48 h; series mostly up to 46.1 µM. In outline: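 HeLa cells stably carrying EGFP interrupted by mutant beta-globin IVS2-654 intron (CMV-driven) were treated with compound for 2 days at 37C; corrected splicing was scored as total peak GFP intensity per well (488 nm excitation, 500-520 nm emission).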

Test [8] can be described thus: Confirmation and Secondary Assay for Modulators of Hemoglobin Beta Chain Splicing at IVS2 705 locus (AID 930).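 Note: HeLa cells stably expressing the EGFP-705 splicing reporter; GFP fluorescence per well restored by corrected splicing of the IVS2-705 intron in EGFP.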 The conditions noted are these: HeLa EGFP-705 splicing reporter, GFP fluorescence, 48 h; series mostly up to 46.1 µM. Summed up:
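Splice-correction reporter: EGFP cDNA split by beta-globin intron 2 bearing the 705 mutation, stably in HeLa. Compound incubation 2 days, 37C; fluorescent objects 5-250 µm summed per well.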

2 compounds from PubChem BioAssay (NCATS) can be followed below.

Inconclusive results are not listed. Calls of active or inactive are those of the source. Unless noted, calls come from the whole dose curve; as a rule, active = well fitted curve in the direction sought with a large enough effect; inconclusive = small, poorly fitted or top-dose-only effect, or another doubt; inactive = no such curve, though single readings can be large; an effect the other way counts as inactive or inconclusive.

Luciferin 4-monooxygenase (Photinus pyralis), sequence (P08659 whole entry, looked up): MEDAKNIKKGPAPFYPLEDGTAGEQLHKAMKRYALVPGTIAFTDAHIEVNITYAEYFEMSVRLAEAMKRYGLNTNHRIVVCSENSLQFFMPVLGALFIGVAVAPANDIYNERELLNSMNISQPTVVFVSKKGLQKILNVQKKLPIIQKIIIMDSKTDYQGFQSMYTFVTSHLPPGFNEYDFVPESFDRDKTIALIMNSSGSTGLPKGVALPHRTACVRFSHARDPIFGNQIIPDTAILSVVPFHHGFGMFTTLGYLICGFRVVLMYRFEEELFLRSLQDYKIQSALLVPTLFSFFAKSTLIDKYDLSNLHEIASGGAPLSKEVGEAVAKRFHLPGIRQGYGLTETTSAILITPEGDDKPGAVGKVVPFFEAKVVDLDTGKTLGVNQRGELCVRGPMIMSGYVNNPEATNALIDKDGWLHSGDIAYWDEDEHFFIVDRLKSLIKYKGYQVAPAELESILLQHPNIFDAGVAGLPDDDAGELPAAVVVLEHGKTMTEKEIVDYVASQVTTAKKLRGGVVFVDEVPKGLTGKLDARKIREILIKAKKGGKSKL

In the case of `C[C@]12CC[C@H]3[C@@H](CCC4=CC(=O)CC[C@@]43C)[C@@H]1CC[C@@H]2O`, the Potency result in test [1], in test [3], in test [4], in test [5] and in test [6] was “inactive” each time. For the same compound, the Potency in test [2] was 8.09 µM (active).
For `CNc1ccccc1C(=O)O`, the Potency result in test [7] and in test [8] was “inactive” in each case.
